# In PubChem BioAssay (NCI):
# Compounds without any hit were thinned out: in the full panel of roughly 83,000, 20% have a hit.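 How to read the values: 0–100, growth inhibition (40 = 60% inhibited); 0, no net growth; -100 to 0, cell death (-40 = 40% of starting cells died; -100 = all dead).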 A number with no mark means an inactive call. Activity calls are given as the source filed them. The calls were made as follows: active = growth percent below 10; inactive = the rest.
# Tests used:
# Experiment in all cases: NCI-60 one-dose screen, 48 h (100 = growth as untreated, 0 = no growth, -100 = all killed)
# Conditions in all cases: 10 µM unless noted
# SR leukemia = system: SR leukemia
# OVCAR-8 ovarian = system: OVCAR-8 ovarian
# OVCAR-5 ovarian = system: OVCAR-5 ovarian
# OVCAR-4 ovarian = system: OVCAR-4 ovarian
# SK-OV-3 ovarian = system: SK-OV-3 ovarian
# IGROV1 ovarian = system: IGROV1 ovarian
# OVCAR-3 ovarian = system: OVCAR-3 ovarian
# HS 578T breast = system: HS 578T breast
# T-47D breast = system: T-47D breast
# BT-549 breast = system: BT-549 breast
# MDA-MB-435 melanoma = system: MDA-MB-435 melanoma
# SW-620 colon = system: SW-620 colon
# MCF7 breast = system: MCF7 breast
# HCT-116 colon = system: HCT-116 colon
# HCC-2998 colon = system: HCC-2998 colon
# KM12 colon = system: KM12 colon
# RPMI-8226 leukemia = system: RPMI-8226 leukemia
# NCI/ADR-RES ovarian = system: NCI/ADR-RES ovarian
Structure (SMILES),growth (SR leukemia),growth (OVCAR-8 ovarian),growth (OVCAR-5 ovarian),growth (OVCAR-4 ovarian),growth (SK-OV-3 ovarian),growth (IGROV1 ovarian),growth (OVCAR-3 ovarian),growth (HS 578T breast),growth (T-47D breast),growth (BT-549 breast),growth (MDA-MB-435 melanoma),growth (SW-620 colon),growth (MCF7 breast),growth (HCT-116 colon),growth (HCC-2998 colon),growth (KM12 colon),growth (RPMI-8226 leukemia),growth (NCI/ADR-RES ovarian)
COc1ccc2nc(-c3ccc(-c4noc(-c5cc(OC)c(OC)c(OC)c5)n4)cc3)[nH]c2c1,18.9%,33.6%,113%,-53.4% (active),116%,110%,44.8%,72.6%,83.8%,26.8%,39.1%,63.8%,41.3%,33%,111%,55.4%,,
Oc1ccc(C2c3ccccc3Oc3ccccc32)c2cccnc12,,7.16% (active),44.9%,30.6%,31.4%,20.4%,56.5%,77.6%,31.1%,29.3%,27.3%,23.5%,17.4%,20.1%,35.4%,,28.8%,7.48% (active)
COc1ccc(C(=O)CC#N)cc1,,103%,105%,107%,112%,123%,112%,110%,104%,107%,132%,107%,96.7%,106%,112%,108%,110%,111%
COc1cc(/C=C\c2cc(/C=C\c3ccc(O)c(OC)c3)n(C(=O)COc3ccccc3)n2)ccc1O,,3.26% (active),22.1%,25.6%,-28.6% (active),8.43% (active),-4.46% (active),22.5%,12.4%,-3.68% (active),8.84% (active),7.35% (active),1.3% (active),3.68% (active),34.8%,8.96% (active),-3.54% (active),20.4%
O=C1NN(C(=O)c2ccccc2)C(c2ccc(Cl)c(Cl)c2)=C/C1=C\c1ccc([N+](=O)[O-])cc1,,89.3%,113%,75.2%,96.7%,84.3%,86.6%,78.3%,76.7%,52.4%,86.5%,42.9%,83.6%,90.7%,44.6%,51.7%,59.2%,92.6%
CN1CCN(CCNc2nccc(-c3c(-c4cccc(O)c4)nc4sccn34)n2)S1(=O)=O,,73.3%,68.6%,77.5%,47.1%,45.7%,81.5%,76.7%,68.5%,52.3%,29.2%,65.4%,71.3%,25.1%,88%,34.4%,48.7%,101%
CC(C)c1ccc(Nc2ccc3c(OCCCN4CCN(C)CC4)cccc3n2)cc1,,88.7%,81.2%,74.2%,99.9%,83.1%,79.4%,77%,68.9%,79.6%,22.6%,4.69% (active),18.2%,18.6%,64.7%,39.3%,2.88% (active),82%
COc1cc(/C=C\c2cc(OC)c(OC)c(OC)c2)cc(NC(=O)/C=C/c2cc(OC)c(OC)c(OC)c2)c1OC,,56.6%,77.3%,61%,50.8%,52.8%,51.1%,68.6%,19.6%,26.2%,-13.1% (active),57%,27.6%,41.1%,70.8%,,45%,17.8%
CC1(C)NCCC[C@]2(C)[C@H]3CC[C@@H]4[C@H]5[C@H](C(=O)/C=C/c6ccco6)CC[C@]5(CO)CC[C@@]4(C)[C@]3(C)CC[C@@H]12,,95.2%,101%,79.9%,93.1%,89.5%,92.6%,86.8%,75.7%,89.1%,66.7%,69.7%,46.6%,33.7%,91.4%,82.9%,44.2%,95.2%
COc1ccc2[nH]c(O)c(/C=c3/cc4c(c(-c5ccc(F)cc5)n3)=Nc3ccccc3-4)c2c1,6.4% (active),75.5%,119%,81.6%,115%,96.8%,94.7%,78.8%,73.6%,98.9%,34.4%,27.5%,26.8%,27.9%,72.8%,43.7%,,52.1%
Cc1nc2sccn2c1-c1nc2sccn2c1/C=C1/C(=O)Nc2ccccc21,,52.1%,41.8%,63.6%,31.2%,-15.5% (active),-30.9% (active),31.8%,27.6%,36%,-63.8% (active),9.78% (active),10.6%,24.1%,66.8%,,20.1%,47.9%
Cn1cc(-c2nc(-c3c[nH]c4c(Cl)nccc34)cs2)c2cc(Br)ccc21,,80.2%,97.6%,90.5%,95.6%,102%,111%,85.6%,39.1%,95.7%,79.4%,98.6%,77.4%,88.8%,114%,,78.6%,97.6%
Cc1cc(Cl)nc(N(CCNc2ccnc3cc(Cl)ccc23)Cc2ccccn2)n1,,39.3%,74.3%,35%,82.9%,57.5%,3.13% (active),87.3%,-19.6% (active),75.4%,61.7%,56.6%,53.6%,17.3%,85.7%,64.1%,26.6%,47.5%
Cc1nn(-c2ccccc2)c(Cl)c1/C=N\N=c1/sc2ccccc2n1C,,98.2%,92.6%,117%,94.7%,96.2%,111%,104%,93.7%,92.8%,102%,101%,97%,84.5%,101%,106%,78.6%,104%
Cn1cc(-c2nc(-c3c[nH]c4c(Cl)nccc34)cs2)c2cc(F)ccc21,,89.6%,119%,88%,100%,117%,114%,113%,48.6%,118%,98.6%,102%,68.1%,105%,119%,96.4%,90.1%,111%
